According to PubChem BioAssay AID2313 (Broad Institute, 2010):
Screen size: about 22,000 compounds; about 460 (2.1%) were called active. Roughly 2% stayed inconclusive and do not appear here.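 Rule for the calls: active = mean inhibition across valid replicates above about 65% (limit read from the data); inconclusive = mean under the limit, yet half or more replicates past it; inactive = the rest.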 This excerpt belongs to a sample that is enriched for actives.

Assay: Shh-driven Gli reporter inhibition – luminescence, Shh-LIGHT2 cells, Gli-luciferase, primary screen (AID 2313);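 note: pathway switched on by Shh-conditioned medium diluted 1 in 25 in low serum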
Conditions: 30 h, hits give high values

inhibition, inactive:
C[C@@H]1CN([C@@H](C)CO)C(=O)c2cc(NC(=O)c3ccncc3)ccc2O[C@H]1CN(C)Cc1ccc(C(=O)O)cc1 13.9%, Cc1ccc(S(=O)(=O)N(C)C[C@@H]2Oc3c(NC(=O)C4CC4)cccc3C(=O)N([C@H](C)CO)C[C@H]2C)cc1 -12.6%, O=C1c2ccccc2C(=O)N1CC1OCc2ccccc2CO1 -41.8%, Cc1ccc(S(=O)(=O)Nc2cccc3c2O[C@@H](CN(C)S(=O)(=O)c2c(C)noc2C)[C@@H](C)CN([C@H](C)CO)C3=O)cc1 -7.42%, COc1ccc(NC(=O)N(C)C[C@H]2Oc3c(NC(=O)NC(C)C)cccc3C(=O)N([C@@H](C)CO)C[C@H]2C)cc1 -18.8%, Cc1ccc(S(=O)(=O)N(C)C[C@@H]2Oc3ccc(NS(=O)(=O)c4cn(C)cn4)cc3C(=O)N([C@@H](C)CO)C[C@H]2C)cc1 -8.67%, CCCC(=O)Nc1ncnc2c1ncn2C1O[C@@H]2COP(=O)(O)O[C@H]2[C@H]1OC(=O)CCC (stereo partly drawn) -62.8%, COc1ccc(NC(=O)Nc2ccc3c(c2)CC(=O)N([C@H](C)CO)C[C@H](C)[C@H](CN(C)S(=O)(=O)c2ccc(OC)cc2)O3)cc1 15.7%, O=S(=O)(NCCc1ccccc1)c1ccccc1 -19.7%, COc1ccc(NC(=O)Nc2ccc3c(c2)C(=O)N([C@@H](C)CO)C[C@H](C)[C@H](CN(C)CC2CCCCC2)O3)cc1 -5.89%, O=C(Oc1cccc(C(F)(F)F)c1)c1cc2ccc3ccccc3c2s1 -31.9%, CC(C)NC(=O)Nc1ccc2c(c1)CC(=O)N([C@H](C)CO)C[C@H](C)[C@H](CN(C)Cc1ccc3c(c1)OCO3)O2 -12.2%, COc1ccc(S(=O)(=O)Nc2cccc3c2O[C@H](CN(C)C(=O)Nc2cccc4ccccc24)[C@H](C)CN([C@@H](C)CO)C3=O)cc1 46.2%, C[C@H](CO)N1C[C@H](C)[C@@H](CN(C)Cc2ccc(Cl)c(Cl)c2)Oc2c(NC(=O)Nc3ccccc3)cccc2C1=O -0.821%, C[C@H](CO)N1C[C@H](C)[C@@H](CN(C)Cc2ccc(C(F)(F)F)cc2)Oc2c(NC(=O)NC3CCCCC3)cccc2C1=O 23.9%, O=C1C(c2ccccc2)CCCC1c1ccccc1 (stereo not drawn) 22.1%, CCC/C=C/C=C/C1CC(O)C(O)C1C(=O)O (stereo not drawn) -18%, CCOC(=O)c1nnn2c3ccccc3c(=O)n(C)c12 -16.2%
